Tb PFK block = blocks T. brucei phosphofructokinase. O15648. T. brucei PFK, ADP-Glo luminescence. Potency, µM (series often up to 57.5 µM), actives largely listed as inhibitors. 0.17% of 330,000 active; further: nearly all actives have a fitted effect of over 60% in size
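Compounds were pin-transferred as a titration series up to 57 uM into substrate buffer (0.5 mM F6P, 0.1 mM ATP, pH 8.0), then 1.25 nM PFK was added and reactions ran 45 min before ADP-Glo detection.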
GLS inhibitor = blocks human kidney-isoform glutaminase activity | GLS enzymatic activity, qHTS titration | Potency, µM (series often up to 45.5 µM), hits mostly inhibitors | 0.21% of 410,000 active | O94925
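hKGA; 45 mM KH2PO4 pH 8.2 + 0.02% Tween-20; cpd via pin tool; 1 mM Gln soln; GluOx/HRP/Amplex Red; RT 30 min; fluor. t0 & final.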
VDR inh = blocks the human vitamin D receptor; VDR-SRC2-3 peptide fluorescence polarization, 2 h; Potency, µM, most hits filed as inhibitors; 0.93% of 400,000 active
Target sequence (P11473 whole entry, looked up): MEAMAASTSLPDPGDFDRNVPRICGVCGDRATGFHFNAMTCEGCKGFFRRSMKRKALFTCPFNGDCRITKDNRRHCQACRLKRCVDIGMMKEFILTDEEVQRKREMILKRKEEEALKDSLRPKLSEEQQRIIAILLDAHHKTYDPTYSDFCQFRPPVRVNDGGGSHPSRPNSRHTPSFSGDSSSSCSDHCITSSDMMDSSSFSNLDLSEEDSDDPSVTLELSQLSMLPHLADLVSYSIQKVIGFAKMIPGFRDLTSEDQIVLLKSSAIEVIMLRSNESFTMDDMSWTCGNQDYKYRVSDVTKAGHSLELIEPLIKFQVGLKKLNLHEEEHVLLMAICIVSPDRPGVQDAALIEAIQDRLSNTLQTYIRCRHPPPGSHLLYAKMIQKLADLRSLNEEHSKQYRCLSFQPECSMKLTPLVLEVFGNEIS
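Two reagent solutions held at 4 deg C in the dark were dispensed, compounds pinned at 23 nl, and the mixture incubated 2 h at room temperature. Read-out: fluorescence polarization of VDR–SRC2-3 peptide binding.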
Pin1 inh = human Pin1 inhibition. 0.009% of 390,000 active. Pin1 FP peptide displacement, HiFluor488, 10 min. Potency, µM (doses to about 115 µM), most hits filed as inhibitors; active means well fitted inhibition curve with a large enough effect in the polarisation, with a control signal flat, not every such curve was filed as active; inconclusive means small, poorly fitted or top-dose-only effect, or effect the other way, or a change in a side signal; inactive means no such curve, though single readings can be large or run the other way; the % refers to the polarisation
Target sequence (Q13526 whole entry, looked up): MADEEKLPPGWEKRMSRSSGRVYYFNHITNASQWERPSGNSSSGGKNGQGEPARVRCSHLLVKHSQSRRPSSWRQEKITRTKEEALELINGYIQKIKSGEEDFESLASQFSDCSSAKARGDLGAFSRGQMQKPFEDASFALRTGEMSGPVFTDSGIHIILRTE
Tb PGK inh = T. brucei PGK inhibition. Potency, µM (doses to about 57.5 µM), usual class: inhibitors. 0.043% of 380,000 active. PGK/GAPDH coupled, Kinase-Glo luminescence, 60 min; further: nearly all actives have a fitted effect of over 60% in size
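Luminescent ATP detection (Kinase-Glo Plus) follows a 60-minute room-temperature incubation, with wells lacking PGK as controls. Buffer: 100 mM TEA (pH 7.6), 5 mM MgCl2, 0.01% Tween-20. Coupling enzyme GAPDH (100 nM final) supplies unstable 1,3-BPG in-well.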
USP1-UAF1 confirm = blocks human USP1/UAF1 cleavage of Ub-Rhodamine | AID 540327 | Potency, µM (series often up to 114 µM), actives largely listed as inhibitors | shares compounds with VDR inh | 50% of 50 active | Ub-Rhodamine cleavage, fluorescence kinetic read
VDR confirm = confirmation of human vitamin D receptor inhibitors; shares compounds with VDR inh; VDR-coactivator inhibition assay, qHTS confirmation; Potency, µM, hits mostly inhibitors; 89% of 840 active; AID 602199
VDR FP fluor = blocks human VDR-coactivator binding in fluorescein assay; 48% of 840 active; Potency, µM (doses to about 57.1 µM), usual class: inhibitors; shares compounds with VDR inh; VDR-coactivator binding, fluorescein fluorescence polarization
VDR bla = confirmation of human vitamin D receptor inhibitors in reporter cells | Potency, µM (series often up to 46.1 µM), actives largely listed as inhibitors | VDR beta-lactamase reporter cells, FRET ratio; cells co-treated with VDR agonist LG190178 | 23% of 840 active | shares compounds with VDR inh | AID 602202
VDR cytotox = counter-screen for vitamin D receptor inhibitors: cytotoxicity | cytotoxicity counter-screen, cell viability, qHTS | shares compounds with VDR inh | Potency, µM (top dose mostly 48.3 µM), most hits filed as cytotoxic | AID 602204 | 18% of 840 active; further: nearly all actives have a fitted effect of over 75% in size
Numbers stand for hits. Hits are enriched below; roughly 1.1% of the tested compounds scored in any of these assays. Unless noted, the call rests on the fitted dose curve; in most records, active means well fitted curve in the direction sought with a large enough effect; inconclusive means small, poorly fitted or top-dose-only effect, or another doubt; inactive means no such curve, though single readings can be large; an effect the other way counts as inactive or inconclusive.

Cc1[nH]n(-c2ncc(-c3ccccc3)s2)c(=O)c1C(c1ccc(Br)cc1)C(C#N)C#N (stereo unspecified) was read as Tb PFK block inactive, GLS inhibitor inconclusive, VDR inh 35µM, Tb PGK inh inactive, VDR confirm 7.5, VDR FP fluor inconclusive, VDR bla inconclusive and VDR cytotox inactive.
`O=C(NNC(=O)c1ccccc1F)c1ccc(NS(=O)(=O)c2ccc(F)cc2)cc1` gave Tb PFK block inactive, GLS inhibitor inactive, VDR inh inactive, Pin1 inh inactive and Tb PGK inh inactive.
For CC(=O)Oc1oc(-c2ccccc2)nc1C=Nc1ccccc1 the results were Tb PFK block inactive, GLS inhibitor inconclusive, VDR inh 39.8µM, Pin1 inh inactive, Tb PGK inh inactive, VDR confirm 10.6, VDR FP fluor 12.6µM, VDR bla inactive and VDR cytotox inactive.
`N#C/C(=C\c1ccc(-c2cc(Cl)ccc2Cl)o1)C(=O)Nc1cccc2ncccc12` gave VDR inh inconclusive and USP1-UAF1 confirm inconclusive.
For O=C1C(Cl)=C(NS(=O)(=O)c2ccc([N+](=O)[O-])cc2)C(=O)c2ccccc21 the results were Tb PFK block inactive, GLS inhibitor inactive, VDR inh 22.4µM, Pin1 inh inactive, Tb PGK inh inactive, VDR confirm 5.97, VDR FP fluor inconclusive, VDR bla inconclusive and VDR cytotox inconclusive.
Screening O=C1C2CCCCN2C(=O)N1CCCCN1CCN(c2ccccc2Oc2ccccc2)CC1 (stereo unspecified) returned Tb PFK block inactive, GLS inhibitor inactive, VDR inh inactive, Pin1 inh inactive and Tb PGK inh inactive.
Cc1ccc(NC(=O)Cn2c(=O)n(Cc3nc(C)no3)c(=O)c3cc4c(cc32)OCO4)c(C)c1 was read as GLS inhibitor inactive, VDR inh inactive, Pin1 inh inactive and Tb PGK inh inactive.
COC(=O)[C@]1(Sc2ccc(C)cc2)CC(=O)N[C@@H]1c1ccccc1 was read as GLS inhibitor inactive.
CSc1nnc(NC(=O)c2nc(S(=O)(=O)Cc3ccccc3)ncc2Cl)s1 was read as Tb PFK block inactive, GLS inhibitor inactive, VDR inh inconclusive, Pin1 inh inactive, Tb PGK inh inactive, VDR confirm 10, VDR FP fluor 8.91µM, VDR bla 5.17µM and VDR cytotox 26.7µM.
Screening CC(=O)N1CCOc2cc(S(=O)(=O)NCc3ccccc3Cl)c(Cl)cc21 returned Tb PFK block inactive, GLS inhibitor inactive, VDR inh inactive, Pin1 inh inactive and Tb PGK inh inactive.
Cc1cccc2c1NC(=O)/C2=C\C(=O)c1cccs1 was read as Tb PFK block inactive, GLS inhibitor inactive, VDR inh inconclusive, Pin1 inh inactive, Tb PGK inh inactive, VDR confirm 6.31, VDR FP fluor 8.91µM, VDR bla 23.1µM and VDR cytotox 29.9µM.
For CCOc1ccc(C(=O)CCN2CCCCCC2)cc1 the results were Tb PFK block inactive, GLS inhibitor inactive, VDR inh 25.1µM, Pin1 inh inactive, Tb PGK inh inactive, VDR confirm 26.7, VDR FP fluor inconclusive, VDR bla inconclusive and VDR cytotox inconclusive.
For OB(O)O the results were GLS inhibitor inactive and VDR inh inactive.
For NC(=N\N=CCc1ccccc1)/C(N)=N/N=CCc1ccccc1 the results were GLS inhibitor inconclusive, VDR inh inactive, Pin1 inh inactive and Tb PGK inh inactive.
Screening CCN1C/C(=C/c2cccc([N+](=O)[O-])c2)C(=O)/C(=C/c2cccc([N+](=O)[O-])c2)C1 returned Tb PFK block inactive, GLS inhibitor inactive, VDR inh 10µM, Pin1 inh inactive, Tb PGK inh inactive, VDR confirm 3.4, VDR FP fluor inconclusive, VDR bla 2.1µM and VDR cytotox inconclusive.
`COc1ccc2[nH]c3c4c(ccc3c2c1)C(=O)C=CC4=O` gave Tb PFK block 12µM, GLS inhibitor inconclusive, VDR inh inconclusive, Pin1 inh inactive, Tb PGK inh inactive, VDR confirm 7.1, VDR FP fluor 5µM, VDR bla 6.5µM and VDR cytotox inconclusive.
Screening CN(C)[C@H]1C(=O)C(C(=O)NCN2CCCC2)=C(O)[C@]2(O)C(=O)C3=C(O)c4c(O)cccc4[C@@](C)(O)[C@H]3C[C@@H]12 returned GLS inhibitor 5.01µM, VDR inh 31.6µM and USP1-UAF1 confirm inconclusive.
Screening N#CN1CCC(NS(=O)(=O)c2ccc(F)cc2)CC1 returned Pin1 inh inactive.
For CC1=C(C)CS(=O)N(S(=O)(=O)c2ccc(Cl)cc2)C1 (stereo unspecified) the results were Tb PFK block inactive, GLS inhibitor inactive, VDR inh 2.82µM, Pin1 inh inactive, Tb PGK inh inactive, VDR confirm 1.19, VDR FP fluor inconclusive, VDR bla inactive and VDR cytotox 16.4µM.
For Cc1ccc2nc(N3C(=O)C(O)=C(C(=O)c4ccc(C)o4)C3c3ccco3)sc2c1 (stereo unspecified) the results were Tb PFK block inactive, GLS inhibitor inconclusive, VDR inh inconclusive, Pin1 inh inactive and Tb PGK inh inactive.
Screening O=C(NCc1ccccc1Cl)c1ccc(Cn2c(=O)c3cccn3c3cccnc32)cc1 returned GLS inhibitor inactive, VDR inh inactive, Pin1 inh inactive and Tb PGK inh inactive.
`CCOc1ccc(NC(=O)CC2C(=O)N(c3cccc(C)c3)C(=O)N2Cc2cccs2)cc1` (stereo unspecified) gave GLS inhibitor inactive, VDR inh inactive, Pin1 inh inactive and Tb PGK inh inactive.
`COc1ccccc1O` gave Tb PFK block inactive, GLS inhibitor inactive, VDR inh inactive, Pin1 inh inactive and Tb PGK inh inactive.
CC(/C=N/N1CCN(c2ccc(C)cc2)CC1)=C\c1ccccc1 was read as Tb PFK block inactive, GLS inhibitor inactive, VDR inh inactive, Pin1 inh inactive and Tb PGK inh inactive.

Assay outcomes as filed in PubChem BioAssay.
